# Screening data: PubChem BioAssay, Broad Institute
# Sampled rows, rich in hits. Any-hit rate of the full collection: about 6.8%.
# T cruzi growth – blocks T. cruzi growth in NIH3T3 culture; 77,000 compounds, 5.9% hits; T. cruzi beta-gal in NIH3T3, GalScreen luminescence, 90 h; inhibition, % at 8.34 µM; AID 624255;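 active = mean inhibition above about 93%, with at least 55% of replicates each passing it, limit read from the data, passing the limit was not always enough; inconclusive = only one of those two conditions holds; inactive = neither condition holds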
# Pf Dd2 growth – P. falciparum Dd2 growth inhibition; AID 1159554; 94,000 compounds, 2.3% hits; activity change, % at 10 µM; SYBR Green, 72 h; stronger effect = lower value; in the data active = activity change below about -80%; inconclusive = no clear call, values can overlap the other calls
# C diff HTS – C. difficile growth inhibition. 86,000 compounds, 0.25% hits. Clostridium difficile clinical isolate growth, OD600, 24 h; stronger effect = lower value. growth activity, negative = inhibition, % at 16 µg/mL (by protocol);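 active = mean growth activity at or below -80% and every replicate also at or below -80%; inconclusive = mean at or below -80% but some replicate above -80%; inactive = mean growth activity above -80%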
# A number is an active result; 0 = inactive; ? = inconclusive; - = not tested or not shown; ! = not confirmed by another sample.
SMILES,T cruzi growth,Pf Dd2 growth,C diff HTS
COc1ccc2c3c([nH]c2c1)[C@@H](CO)N(Cc1ccc(Cl)cc1)CC31CN(Cc2nccs2)C1,-,0,0
CCCN(C)C[C@H]1Oc2cc(C#Cc3cccc(F)c3)ccc2S(=O)(=O)N([C@H](C)CO)C[C@H]1C,0,-,0
Cc1ccc(-c2ccc([C@H]3[C@H]4CN(S(=O)(=O)c5ccccc5C)CCCCN4[C@H]3CO)cc2)cc1,0,0,0
C[C@@H]1CCCCO[C@H](CN(C)C(=O)CCCN(C)C)[C@@H](C)CN([C@H](C)CO)C(=O)c2cc(NS(=O)(=O)c3cn(C)cn3)ccc2O1,0,0,0
COc1ccc(C#Cc2ccc3c(c2)O[C@H](CN(C)S(=O)(=O)c2ccccc2F)[C@@H](C)CN([C@@H](C)CO)S3(=O)=O)cc1,-,-85.7,0
O=C(C1CCCC1)N1CC(=O)N2[C@H](C1)[C@@H](c1ccc(C#CCc3ccccc3)cc1)[C@@H]2CO,-,-89.0,0
C[C@H](CO)N1C[C@H](C)[C@H](CN(C)Cc2ccncc2)Oc2ccc(NC(=O)Nc3cccc4ccccc34)cc2C1=O,0,0,0
C[C@H]1CCCCO[C@@H](CN(C)C(=O)NC2CCCCC2)[C@@H](C)CN([C@@H](C)CO)C(=O)c2cc(NC(=O)Nc3cccc4ccccc34)ccc2O1,0,0,0
CO[C@H]1CN(C)C(=O)c2cc(NS(=O)(=O)c3cn(C)cn3)ccc2OC[C@H](C)N(CC2CC2)C[C@@H]1C,0,0,-
Cc1ccc(S(=O)(=O)N(C)C[C@@H]2OCCCC[C@H](C)Oc3ccc(NS(=O)(=O)c4ccc(F)cc4)cc3C(=O)N([C@@H](C)CO)C[C@H]2C)cc1,0,0,0
COC(=O)[C@@H]1[C@@H](CO)[C@@H]2Cn3c(ccc(C4=CCCCC4)c3=O)[C@@H]2N1CC1CCCCC1,0,0,0
CCC(=O)N1CCCCN2[C@H](CO)[C@@H](c3ccc(C#Cc4ccccc4)cc3)[C@@H]2C1,0,0,0
COc1ccc(S(=O)(=O)Nc2ccc3c(c2)C(=O)N([C@@H](C)CO)C[C@H](C)[C@@H](CN(C)S(=O)(=O)c2ccccc2)OCCCC[C@@H](C)O3)cc1,-,-88,0
O=C(Nc1ccc2c(c1)OCO2)N[C@@H]1CC[C@@H](CCNC(=O)C2CC2)O[C@@H]1CO,0,0,-
CCCC(=O)N1CC2(C1)CN(Cc1ccc(Cl)cc1)[C@@H](CO)c1[nH]c3cc(OC)ccc3c12,-,-92,0
C[C@H]1CCCCO[C@H](CN(C)C(=O)Nc2cccc3ccccc23)[C@@H](C)CN([C@@H](C)CO)C(=O)c2cc(NC(=O)C3CCCCC3)ccc2O1,0,-85.6,0
COc1ccc(NC(=O)Nc2ccc3c(c2)C(=O)N([C@H](C)CO)C[C@@H](C)[C@H](CN(C)S(=O)(=O)c2ccc(F)cc2)OCCCC[C@@H](C)O3)cc1,0,-81.6,0
C[C@H](CO)N1C[C@H](C)[C@@H](CN(C)Cc2ccc3c(c2)OCO3)Oc2ccc(NC(=O)CCCCCC(=O)Nc3ccccc3N)cc2C1=O,-,0,0
COc1ccc2c3c([nH]c2c1)[C@H](CO)N(S(=O)(=O)c1ccc(C)cc1)CC31CCN(C(=O)Cc2cccnc2)CC1,-,-86.2,0
O=C(C[C@@H]1CC[C@@H](NC(=O)Nc2cccc(F)c2)[C@@H](CO)O1)NCC1CC1,0,0,-
C[C@@H]1CN([C@H](C)CO)C(=O)c2cc(NC(=O)Nc3ccccc3)ccc2O[C@@H](C)CCCCO[C@@H]1CN(C)Cc1ccc(C(=O)O)cc1,0,0,0
CN(C)Cc1cn(CC[C@@H]2CC[C@H](NS(=O)(=O)c3ccc(-c4ccccc4)cc3)[C@H](CO)O2)nn1,0,0,-
Cc1noc(C)c1S(=O)(=O)N(C)C[C@H]1Oc2c(NC(=O)C3CCOCC3)cccc2C(=O)N([C@H](C)CO)C[C@H]1C,0,0,-
CN(C)CC(=O)Nc1ccc2c(c1)[C@H]1C[C@@H](CC(=O)NCc3cccnc3)O[C@H](CO)[C@H]1O2,0,0,0
C[C@@H]1CCCCO[C@@H](CN(C)C(=O)Nc2cccc3ccccc23)[C@@H](C)CN([C@H](C)CO)C(=O)c2cc(NC(=O)C3CCCCC3)ccc2O1,0,0,0
SMILES,T cruzi growth,Pf Dd2 growth,C diff HTS
C[C@@H]1CN([C@H](C)CO)C(=O)CCCn2nncc2CO[C@H]1CN(C)C(=O)CCCN(C)C,-,0,0
C[C@@H]1CN([C@@H](C)CO)C(=O)c2cccc(NC(=O)C3CCCCC3)c2O[C@@H]1CN(C)Cc1ccc(C(=O)Nc2ccccc2N)cc1,0,-84.7,0
C[C@@H]1CCCCO[C@@H](CN(C)C(=O)c2ccccc2)[C@@H](C)CN([C@@H](C)CO)C(=O)c2cc(NS(=O)(=O)c3cn(C)cn3)ccc2O1,0,0,-
O=C(C[C@H]1C=C[C@@H](NC(=O)Nc2ccc(F)cc2)[C@@H](CO)O1)NCc1cccc(F)c1,-,-,0
C[C@H](CO)N1C[C@H](C)[C@H](CN(C)C(=O)C2CCCCC2)Oc2cc(C3=CCCC3)ccc2S1(=O)=O,0,0,0
C[C@H]1CN([C@@H](C)CO)C(=O)c2cccc(NC(=O)CCCCCC(=O)Nc3ccccc3N)c2O[C@@H]1CN(C)C(=O)Nc1ccc(F)cc1,-,0,0
COCC(=O)Nc1ccc2c(c1)OC[C@@H](C)N(Cc1ccncc1)C[C@@H](C)[C@H](OC)CN(C)C2=O,0,0,0
COc1ccc2c3c(n(C)c2c1)[C@H](CO)NCC31CN(Cc2ccc(-c3ccccn3)cc2)C1,-,-88,0
C[C@@H]1CCCCO[C@H](CN(C)C)[C@@H](C)CN([C@H](C)CO)C(=O)c2cc(NC(=O)NC3CCCCC3)ccc2O1,0,-,0
C[C@@H]1CN([C@H](C)CO)C(=O)c2cccc(NC(=O)CCCCCC(=O)Nc3ccccc3N)c2O[C@@H]1CN(C)C(=O)Nc1ccc(F)cc1,-,-86.4,0
CCS(=O)(=O)N1CC2(CN(Cc3ccccc3F)[C@H](CO)c3[nH]c4cc(OC)ccc4c32)C1,-,-82,0
CO[C@@H]1CN(C)C(=O)c2ccc(NC(=O)C3CC3)cc2OC[C@@H](C)N(Cc2cc(F)ccc2F)C[C@H]1C,0,-87,-
COc1ccc2c3c([nH]c2c1)[C@H](CO)NCC31CCN(C(=O)Nc2ccc3c(c2)OCO3)CC1,-,-94,0
COc1cccc(-c2ccc3c(c2)O[C@@H](CN(C)Cc2cccnc2)[C@@H](C)CN([C@H](C)CO)S3(=O)=O)c1,0,0,0
COc1ccc2c3c(n(C)c2c1)[C@@H](CO)N(C(=O)c1ccc(F)cc1)CC31CN(C(=O)Nc2ccc(F)cc2)C1,-,-89,0
C[C@@H]1CCCCO[C@@H](CN(C)Cc2ccc(C(=O)Nc3ccccc3N)cc2)[C@@H](C)CN([C@H](C)CO)C(=O)c2cc(NC(=O)CCC(F)(F)F)ccc2O1,-,-91.8,0
C[C@@H]1CN([C@H](C)CO)C(=O)c2cc(NC(=O)Nc3cccc4ccccc34)ccc2O[C@H]1CN(C)S(=O)(=O)c1ccc(Cl)cc1,0,0,0
